# From PubChem BioAssay (NCI)
# Values joined by “and” are separate entries in the source; they are usually repeats but may differ in a detail not shown here. Identical values can stand only once. The panel holds about 83,000 compounds, 20% with a hit somewhere; the sample as a whole holds those more often.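 Cell lines were cultured in 96-well plates, exposed to a single compound concentration, and assessed for percent growth 48 hours later.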 Active and inactive are the calls of the source. How the source made its calls: active means growth percent below 10; inactive means the rest.
# What was measured:
# Assay in all cases: NCI-60 one-dose screen, 48 h (100 = growth as untreated, 0 = no growth, -100 = all killed)
# Settings in all cases: 10 µM unless noted
# [1] = test system: SR leukemia
# [2] = test system: RPMI-8226 leukemia
# [3] = test system: OVCAR-8 ovarian
# [4] = test system: OVCAR-5 ovarian
# [5] = test system: OVCAR-4 ovarian
# [6] = test system: SK-OV-3 ovarian
# [7] = test system: OVCAR-3 ovarian
# [8] = test system: HS 578T breast
# [9] = test system: NCI/ADR-RES ovarian
# [10] = test system: IGROV1 ovarian
Structure (SMILES),growth [1],growth [2],growth [3],growth [4],growth [5],growth [6],growth [7],growth [8],growth [9],growth [10]
c1ccc2c(c1)OC1OC2Oc2ccccc21,76.1% (inactive),106% (inactive),104% (inactive),103% (inactive),105% (inactive),102% (inactive),101% (inactive),92.9% (inactive),95.7% (inactive),–
OCCN1CCCCCCC1,109% (inactive),108% (inactive),101% (inactive),109% (inactive),–,103% (inactive),111% (inactive),90.8% (inactive),102% (inactive),104% (inactive)
C/C(=C\c1ccccc1)c1ccccn1,99.4% (inactive),114% (inactive),116% (inactive),118% (inactive),–,106% (inactive),106% (inactive),123% (inactive),110% (inactive),109% (inactive)
CC(C)C(C)(C)c1ccc(O)cc1,97.8% (inactive),105% (inactive),106% (inactive),106% (inactive),108% (inactive),107% (inactive),105% (inactive),114% (inactive),113% (inactive),111% (inactive)
O=c1n(CC2CO2)c(=O)n(CC2CO2)c(=O)n1CC1CO1 (stereo not drawn),17.8% (inactive),84.6% (inactive),64.4% (inactive),108% (inactive),100% (inactive),68.6% (inactive),79.2% (inactive),104% (inactive),72.2% (inactive),–
CCCCOc1ccc(Nc2cc(Cl)ccc2C(=O)O)cn1,96.1% (inactive),57.8% (inactive) and 93.2% (inactive),111% (inactive) and 94.6% (inactive),110% (inactive) and 101% (inactive),–,108% (inactive),111% (inactive) and 106% (inactive),95.3% (inactive) and 99.2% (inactive),90.4% (inactive) and 97.4% (inactive),42.5% (inactive) and 104% (inactive)
CC1CCC(C(C)C)C(NNC(N)=O)C1 (stereo not drawn),100% (inactive),98.5% (inactive),100% (inactive),131% (inactive),111% (inactive),109% (inactive),103% (inactive),91.6% (inactive),105% (inactive),–
CCCCOC(=O)/C=C\C(=O)NC(N)=O,-22.3% (active),39.5% (inactive),71.1% (inactive),93.1% (inactive),93.4% (inactive),111% (inactive),87.7% (inactive),99.1% (inactive),90.8% (inactive),74.1% (inactive)
CC(=O)NCC(=O)c1ccc([N+](=O)[O-])cc1,104% (inactive),104% (inactive),103% (inactive),103% (inactive),113% (inactive),108% (inactive),105% (inactive),106% (inactive),104% (inactive),–
Cc1ccc(S(=O)(=O)c2ccccc2)cc1,34.7% (inactive),49% (inactive),55.1% (inactive),80.1% (inactive),71.1% (inactive),29.5% (inactive),-38.9% (active),35.2% (inactive),21.1% (inactive),45.4% (inactive)
CN1CNC(=O)NC1,106% (inactive) and 79.6% (inactive),113% (inactive) and 104% (inactive),106% (inactive) and 98.6% (inactive),112% (inactive) and 111% (inactive),119% (inactive) and 112% (inactive),112% (inactive) and 105% (inactive),112% (inactive) and 107% (inactive),109% (inactive) and 96.5% (inactive),109% (inactive) and 103% (inactive),137% (inactive) and 97.8% (inactive)
NC(Cc1c[nH]c2ccccc12)C(=O)O (stereo not drawn),53.3% (inactive) and 105% (inactive),86.6% (inactive) and 103% (inactive),58.3% (inactive) and 93.5% (inactive),91.7% (inactive) and 103% (inactive),108% (inactive) and 102% (inactive),106% (inactive) and 105% (inactive),120% (inactive) and 107% (inactive),115% (inactive) and 95.3% (inactive),105% (inactive) and 111% (inactive),105% (inactive) and 120% (inactive)
Cl,104% (inactive),115% (inactive),98.6% (inactive),105% (inactive),125% (inactive),115% (inactive),119% (inactive),108% (inactive),102% (inactive),–
O=C1CSC2=NCCN12,98.3% (inactive) and 49.5% (inactive),101% (inactive) and 90.7% (inactive),96.4% (inactive) and 107% (inactive),116% (inactive) and 96.7% (inactive),93.9% (inactive) and 94.2% (inactive),105% (inactive) and 124% (inactive),102% (inactive) and 122% (inactive),88.1% (inactive) and 92.9% (inactive),94.9% (inactive) and 102% (inactive),–
O=C(CO)C(O)C(O)C(O)C(O)CO (stereo not drawn),103% (inactive) and 93.9% (inactive),107% (inactive) and 100% (inactive),108% (inactive) and 99.9% (inactive),105% (inactive) and 109% (inactive),108% (inactive) and 116% (inactive),87.8% (inactive) and 85.7% (inactive),110% (inactive) and 109% (inactive),101% (inactive) and 104% (inactive),106% (inactive) and 107% (inactive),–
CCN(CCNS(C)(=O)=O)c1ccc(N)c(C)c1,94.9% (inactive),59.9% (inactive) and 110% (inactive),78.1% (inactive) and 97.5% (inactive),115% (inactive) and 109% (inactive),69.6% (inactive) and 102% (inactive),98.6% (inactive) and 96% (inactive),25.5% (inactive) and 77.8% (inactive),115% (inactive) and 103% (inactive),90.2% (inactive) and 96.9% (inactive),70.3% (inactive) and 68.9% (inactive)
Nc1nc(N)c2[nH]cnc2n1,93% (inactive),64.3% (inactive),70.4% (inactive),90.3% (inactive),88.5% (inactive),–,97.8% (inactive),114% (inactive),87.3% (inactive),–
CC1=C/C(O)CC(=O)Cc2nc(co2)C(=O)N2CCC=C2C(=O)OC(C(C)C)C(C)/C=C\C(=O)NC/C=C\1 (stereo not drawn),17.9% (inactive),60.7% (inactive),74% (inactive),94.8% (inactive),–,119% (inactive),85% (inactive),63.4% (inactive),109% (inactive),3.64% (active)
NN1CCOC(c2ccccc2)C1 (stereo not drawn),29.8% (inactive),97.8% (inactive),103% (inactive),97.1% (inactive),119% (inactive),106% (inactive),106% (inactive),99.5% (inactive),105% (inactive),–
CCc1cc(C)cc(O)c1,102% (inactive),106% (inactive),105% (inactive),106% (inactive),–,102% (inactive),126% (inactive),110% (inactive),111% (inactive),92% (inactive)
CN(C)c1ccc(/C=C\C(=O)c2ccccc2)cc1,3.11% (active) and 59.4% (inactive) and 24.9% (inactive),72.7% (inactive) and 76.8% (inactive) and 69.6% (inactive),102% (inactive) and 93.9% (inactive) and 92.6% (inactive),106% (inactive) and 110% (inactive) and 99% (inactive),105% (inactive) and 109% (inactive) and 104% (inactive),92.3% (inactive) and 104% (inactive),81.4% (inactive) and 76.2% (inactive) and 78.5% (inactive),104% (inactive) and 99.6% (inactive) and 103% (inactive),88.2% (inactive) and 85.5% (inactive) and 93.1% (inactive),–
C#CCOC(=O)Nc1ccccc1,111% (inactive),105% (inactive),103% (inactive),95.8% (inactive),93.5% (inactive),109% (inactive),115% (inactive),105% (inactive),104% (inactive),–
